# Screening data deposited in PubChem BioAssay by several laboratories.
# CDK5 inh – inhibitors of human CDK5/p35 kinase, primary screen, biochemical, single concentration; Recombinant CDK5/p35, ADP-Glo luminescence, 60 min; Cyclin-dependent kinase 5 (Homo sapiens) + Cyclin-dependent kinase 5 activator 1 (Homo …; inhibition, % at 10 µM; actives 0.01% (n = 330,000); AID 488839, 2010;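 active means highest replicate inhibition of at least 50% and at least 75% of replicates reaching 50%; inconclusive means only one of the two criteria met; inactive means both criteria failed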;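 further: plate controls were DMSO neutral control for no effect and GW8510 at 10 µM for full effect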
# Dyrk1A ADPGlo – rat Dyrk1A kinase inhibitors, primary screen, biochemical, single point, plate reader; Dual specificity tyrosine-phosphorylation-regulated kinase 1A (Rattus norvegicus), Q63470; ADP-Glo luminescence, NFATc1 peptide; inhibition, % at 12.5 µM; actives 0.43% (n = 310,000); AID 504441, 2011; in the data active means inhibition above about 50%;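 further: plate controls were vehicle with enzyme for no effect and no enzyme for full effect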
# Rtt109 HAT inh – inhibitors of C. albicans Rtt109/Vps75 HAT, primary screen, biochemical, ThioGlo CoA-SH fluorescence, plate reader; Histone acetyltransferase RTT109 (Candida albicans (strain SC5314 / ATCC MYA-2876)), …; inhibition, % at 34.9 µM; purified Rtt109/Vps75, 4 h; actives 0.16% (n = 330,000);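 active means inhibition of at least 50% in every replicate; inconclusive means best replicate reaches 50% inhibition but some replicates fall short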
# Target sequence (Q5AAJ8 whole entry, looked up): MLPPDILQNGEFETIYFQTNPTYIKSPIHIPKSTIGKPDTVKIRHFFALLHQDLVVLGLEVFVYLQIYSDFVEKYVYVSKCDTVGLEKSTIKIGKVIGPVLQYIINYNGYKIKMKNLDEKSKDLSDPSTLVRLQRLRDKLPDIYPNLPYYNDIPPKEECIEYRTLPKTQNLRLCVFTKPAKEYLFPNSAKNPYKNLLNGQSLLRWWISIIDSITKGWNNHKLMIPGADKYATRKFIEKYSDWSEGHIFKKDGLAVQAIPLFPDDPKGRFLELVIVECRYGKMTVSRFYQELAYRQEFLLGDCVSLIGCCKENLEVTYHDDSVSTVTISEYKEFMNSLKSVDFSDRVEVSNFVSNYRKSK
# SMARCA2 act – SMARCA2 (BRM) function activators, primary screen, cell-based, luminescence, high throughput. MG213 cells, MMTV-luciferase reporter, dexamethasone, overnight. activation, % at 9.1 µM. actives 1% (n = 370,000); in the data active means activation above about 7.8%;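 further: 0% = vehicle wells and 100% = reference activator wells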
# dFosB activator – activators of delta FosB homodimer, primary screen, biochemical, fluorescence polarization, TAMRA-CDK5 oligo, single point; Protein FosB (Mus musculus), P13346; purified delta FosB; percent of positive-control signal above neutral wells; activation, % at 25 µM; actives 0.99% (n = 340,000); AID 493131, 2011;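 active means mean activation above about 17%, with every replicate also reaching it, limit read from the data, passing the limit was not always enough; inconclusive means only one of the two conditions met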
# Target sequence (P13346 whole entry, looked up): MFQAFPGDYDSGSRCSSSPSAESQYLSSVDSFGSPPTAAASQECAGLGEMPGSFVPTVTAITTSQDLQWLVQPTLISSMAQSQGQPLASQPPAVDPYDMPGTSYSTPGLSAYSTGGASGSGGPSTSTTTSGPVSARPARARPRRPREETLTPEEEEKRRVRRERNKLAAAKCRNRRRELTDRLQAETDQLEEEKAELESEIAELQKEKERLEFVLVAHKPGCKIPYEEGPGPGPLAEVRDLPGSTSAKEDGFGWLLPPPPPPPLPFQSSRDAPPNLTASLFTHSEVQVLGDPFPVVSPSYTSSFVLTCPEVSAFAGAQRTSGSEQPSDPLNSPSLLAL
# esBAF inh – Bmi1 luciferase reporter increase in mESCs, primary screen, esBAF inhibitor project, mouse ES cells, Bmi1 luciferase knock-in, single point; actives 2% (n = 350,000); 24 h; 100% = twice the neutral-well signal; reporter increase, % at 12.5 µM; in the data active means activation above about 40%; inconclusive means no clear call, values can overlap the other calls;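 further: 0% = median of the plate's neutral control wells and 100% = double that signal; a rise in the Bmi1 reporter signal indicates esBAF inhibition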
# SMARCA2 conf – SMARCA2 (BRM) function activators, confirmation, cell-based, luminescence, triplicate; AID 652260, 2013; MG213 cells, MMTV-luciferase with dexamethasone, overnight; MG213 cells expressing E1A, Rb sequestered; DMSO wells 0%, reference activator 100%; activation, % at 9.1 µM; shares compounds with SMARCA2 act; actives 30% (n = 3,500);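 active means activation above its plate's cutoff, the mean activation of tested wells plus 3 SD, cut at about 7.9% in these data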
# GAL4-VP16 Luc – GAL4-VP16 luciferase reporter activation, counter-screen for SMARCA2 (BRM) activator project, cell-based, pG5luc, luminescence, high throughput; shares compounds with SMARCA2 act; HEK293 GAL4-VP16 pG5luc reporter; scaled: DMSO wells 0%, SAHA wells 100%; activation, % at 9.1 µM; actives 41% (n = 3,500); AID 686939, 2013;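 active means activation above the solvent-only control well mean plus 3 SD, averaged across control plates, cut at about 5.2% in these data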
# * marks the source's active call; other numbers are inactive results; ? = inconclusive; · = no result shown; ! = not active in a repeat. A selection: hits, their analogues and other compounds. The true share with any hit is near 3.2%.
SMILES,CDK5 inh,Dyrk1A ADPGlo,Rtt109 HAT inh,SMARCA2 act,dFosB activator,esBAF inh,SMARCA2 conf,GAL4-VP16 Luc
C[C@H]1CCCCO[C@@H](CN(C)C(=O)Nc2ccc3c(c2)OCO3)[C@@H](C)CN([C@@H](C)CO)C(=O)c2cc(NC(=O)Nc3ccccc3)ccc2O1,·,·,·,·,·,5.5,·,·
CCCC(=O)Nc1ccc2c(c1)C(=O)N(C)C[C@@H](OC)[C@H](C)CN(CCc1ccccc1)[C@@H](C)CO2,·,·,·,·,·,1.5,·,·
N#Cc1c2ccc([N+](=O)[O-])cc2[n+]([O-])n1-c1ccccc1,-0.5,2.7,-1.7,8.5*,-1.8,-24.3,12.7*,8.9*
CCCC(=O)Nc1ccc2c(c1)OC[C@@H](C)N(Cc1cc(-c3ccccc3)on1)C[C@@H](C)[C@H](OC)CN(C)C2=O,·,·,·,·,·,-2.0,·,·
COc1cc(/C=C2/SC(=S)N(CC(=O)NC(C)(C)C)C2=O)cc(OC)c1OC,1.6,0.5,-4.6,8.0*,-0.8,-2.9,-1.9,-0.8
C[C@@H]1CCCCO[C@H](CN(C)CC2CCCCC2)[C@@H](C)CN([C@@H](C)CO)C(=O)c2cc(NS(=O)(=O)c3cccs3)ccc2O1,·,·,·,·,·,6.0,·,·
O=C(CSc1ccc(Cl)cc1)N1CCOCC1,-1.1,9.7,-10.2,-1.3,-2.9,10.3,·,·
CO[C@H]1CN(C)C(=O)c2cc(NC(=O)NC(C)C)ccc2OC[C@H](C)N(CC2CC2)C[C@H]1C,·,·,·,·,·,-6.6,·,·
O=C(Oc1c(CN2CCOCC2)cc(Cl)c2cccnc12)c1ccccc1F,-1.4,·,-1.6,39.3*,-3.9,·,12.8*,0.7
COCC1CCCN(C(=O)c2ccc3oc(CCCc4ccccc4)nc3c2)C1 (configuration not stated),1.3,8.8,17.1,0.0,-1.5,16.5,·,·
C[C@H]1CCCCO[C@H](CN(C)Cc2ccccc2)[C@@H](C)CN([C@@H](C)CO)C(=O)c2cc(NC(=O)c3ccncc3)ccc2O1,·,·,·,·,·,-8.3,·,·
Cc1nc(SC(C(N)=O)c2ccccc2)c(C#N)c(C)c1C (configuration not stated),·,·,·,8.3*,·,·,2.6,2.1
COc1ccc(NC(=O)Nc2cccc3c2O[C@@H](CN(C)C(=O)Nc2ccc(C(F)(F)F)cc2)[C@@H](C)CN([C@@H](C)CO)C3=O)cc1,·,·,·,·,·,8.9,·,·
C[C@@H]1CN([C@@H](C)CO)C(=O)c2cc(NS(=O)(=O)c3ccc(Cl)cc3)ccc2O[C@H]1CN(C)C(=O)Nc1ccc(F)cc1,·,·,·,·,·,1.9,·,·
O=C(Nc1sc2c(c1C(=O)O)CCCCC2)c1ccco1,-2.2,5.7,-6.7,2.3,4.9,10.5,·,·
O=C(/C(=C\c1ccccc1)c1nc2ccccc2[nH]1)c1ccc(Cl)cc1,-0.2,-1.5,-6.4,-0.8,-0.9,·,·,·
CC1CCCCC1NC(=O)C(Cc1ccccc1)NS(=O)(=O)c1cccs1 (configuration not stated),4.6,2.0,2.6,8.7*,4.1,-7.1,3.1,-0.2
CC(C)(C)c1ccc(C(=O)Nc2cccc(C(=O)N3CCOCC3)c2)cc1,-2.2,1.6,-2.2,5.9,-11.2,·,·,·
COc1cc(Cl)c(CNC[C@H]2O[C@@H](n3ccc(=O)[nH]c3=O)[C@H](O)[C@@H]2O)c(Cl)c1O,-0.2,-0.9,1.3,10.2*,2.0,-2.2,-0.4,0.7
CCN(CC)Cc1cc(Nc2ccnc3cc(Cl)ccc23)ccc1O,1.3,34.2,0.7,8.2*,43.8*,-4.1,20.4*!,-2.2
CCCC#Cc1ccc2c(c1)[C@H]1[C@H](CCN1S(=O)(=O)c1ccc(F)cc1)[C@H](CO)N2C,·,·,·,·,·,-3.8,·,·
COc1ccc(S(=O)(=O)Nc2cccc3c2O[C@@H](CN(C)S(=O)(=O)c2ccc(F)cc2)[C@@H](C)CN([C@H](C)CO)C3=O)cc1,·,·,·,·,·,2.0,·,·
Cc1ccc(S(=O)(=O)c2nc(-c3ccc(F)cc3)oc2N2CCOCC2)cc1,0.3,-6.5,-11.5,11.5*,-7.0,-2.8,-1.9,-1.0
COc1ccc(CCC2(C)NC(=O)NC2=O)cc1 (configuration not stated),1.8,0.0,-5.2,8.1*,-2.6,-4.3,1.3,1.7
COCCn1c(SCC(=O)Nc2sc(C)c(C)c2C#N)nnc1-c1ccc(OC)cc1,-2.4,10.6,0.5,-0.4,-6.2,-3.4,·,·
SMILES,CDK5 inh,Dyrk1A ADPGlo,Rtt109 HAT inh,SMARCA2 act,dFosB activator,esBAF inh,SMARCA2 conf,GAL4-VP16 Luc
COc1ccc(NC(=O)c2oc3ccccc3c2C)cn1,0.8,-4.1,0.1,9.8*,-16.2,43.0*,9.7*,5.4*
Nc1n[nH]c(N)c1N=Nc1cccc(F)c1,·,-10.2,10.8,-1.1,-5.0,29.9,·,·
COc1ccc(S(=O)(=O)N[C@H]2CC[C@H](CC(=O)N3CCN(c4ccccc4)CC3)O[C@H]2CO)cc1,·,·,·,·,·,2.4,·,·
COc1ccc(-c2noc(CSc3nc4ccccc4c(=O)n3-c3ccc(C)cc3)n2)cc1,-0.3,-5.3,-3.6,12.2*,-8.6,-5.8,-3.6,0.4
O=C(Nc1nc2c(s1)C(=O)CCC2)c1ccccc1,2.1,7.1,12.2,8.3*,-2.2,·,9.7*,12.0*
CC(C)C(=O)Nc1cccc(-c2csc(-c3ccccc3)n2)c1,-1.6,0.5,-2.2,-0.4,2.4,27.9,·,·
C[C@H](CO)N1C[C@H](C)[C@@H](CN(C)Cc2ccc(Cl)c(Cl)c2)Oc2ccc(NC(=O)c3ccncc3)cc2C1=O,·,·,·,·,·,0.8,·,·
O=C(C[C@H]1CC[C@@H](NC(=O)c2ccc3c(c2)OCO3)[C@H](CO)O1)NCc1ccc(F)cc1,·,·,·,·,·,-0.7,·,·
C/C(N)=C(/C#N)C(=O)CSc1nnc(Nc2cccc(C)c2)s1,-0.1,3.9,-2.3,8.3*,-5.9,60.0*,6.7,6.2*
Cc1ccc(-c2csc(NC(=O)CSc3nc4ccccc4c(=O)n3CCCN(C)C)n2)cc1,-2.0,-3.3,?,10.0*,-37.0,·,6.5,0.9
COc1cccc(S(=O)(=O)N(C)C[C@H]2Oc3ncc(-c4cccc(C(=O)N(C)C)c4)cc3C(=O)N([C@@H](C)CO)C[C@H]2C)c1,·,·,·,·,·,-2.6,·,·
O=C(c1noc2c1CCc1ccccc1-2)N1CCOCC1,0.7,5.9,6.3,9.3*,-1.0,26.2,9.6*,4.8
CCc1nnc(N/N=C\c2ccc(OC(C)=O)c(OC)c2)n1N,2.3,0.5,16.5,8.6*,3.4,-4.1,-1.6,1.6
O=[N+]([O-])c1nn(-c2ccccc2)n(O)c1=NCCc1ccccc1,0.1,2.4,9.4,11.2*,5.9,·,5.6,2.8
